Measured values published in PubChem BioAssay AID686978 (National Center for Advancing Translational Sciences (NCATS), 2013).
Hit rate of the full screen: of about 420,000 compounds, about 64,000 (15%) were called active. Inconclusive results (about 27%) are left out. Only a sample is shown. Unmarked numbers belong to inactive results. Calls come from the whole dose curve; as a rule, active = well fitted inhibition curve with a large enough effect; inconclusive = small, poorly fitted or top-dose-only effect; inactive = flat fitted curve, though single readings scatter.

experiment: qHTS for Inhibitors of human tyrosyl-DNA phosphodiesterase 1 (TDP1): qHTS in cells in absence of CPT; conditions: DT40 Tdp1-/- hTDP1 cells, no CPT, ATP luminescence, 48 h; activity change, negative = growth inhibition: at 46.2 µM (top of the series); note: nearly all actives have a fitted effect of over 55% in size
How it was run: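 Growth of hTDP1-complemented DT40 Tdp1-knockout cells is measured by ATP luminescence after at least 48 hr compound exposure at 37 °C, with DMSO substituting for the 20 nM CPT used in the parallel screen.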
% is set by controls: 0 for no effect and ±100 for the full control effect; potency is the fitted concentration of half-maximal effect.

SMILES | activity change, negative = growth inhibition [%] | Potency
N#Cc1ccccc1S(=O)(=O)N1CCN(Cc2c(O)ccc3ccccc23)CC1 | 0.994 | 
CCOC(=O)C1(Cc2cccc(OC)c2)CCN(C(C)CC(C)(C)O)CC1 (stereo not given) | -28.5 | 
Cc1ccc(-c2cc(-c3coc4ccccc4c3=O)c3c(n2)-c2cc(Cl)ccc2OC3)cc1 | -9.37 | 
Cc1ccccc1NC(=O)c1cc(S(=O)(=O)Nc2cccc(C(=O)O)c2)ccc1Cl | 16 | 
CCOC(=O)N1CCN(C(=O)CSc2nc(C)nc3c2c(=O)n(C)c(=O)n3C)CC1 | -1.53 | 
COc1ccc(OC)c(CNC(=O)CCc2nc(-c3cccs3)no2)c1 | -7.21 | 
CCOC(=O)Cc1ccc(NC(=O)Nc2c[nH]c(=O)[nH]c2=O)cc1 | 0.46 | 
CCOc1cc2ccccc2cc1C(=O)Nc1ccccn1 | -22.9 | 
CCOc1ccc(CCNC(=O)Cn2nc(CC)n3c(cc4sc(CC)cc43)c2=O)cc1OCC | -19.3 | 
Cc1cccc(OCCC(=O)OCc2csc(CC(=O)Nc3ccccc3C)n2)c1 | 0.189 | 
Cc1cccc(NC(=O)CSc2nnc(CCNC(=O)OC(C)(C)C)o2)c1C | -2.72 | 
CC[C@]12c3[nH]c4cc(CCC(=O)N(C)C)ccc4c3CCN1C(=O)[C@@H](CC(=O)NCc1ccco1)C[C@@H]2C(=O)N1CCN(C(=O)c2ccco2)CC1 | -10.2 | 
Cc1c(CCC(=O)O)c(=O)oc2c(C)c(OCc3ccccc3Cl)ccc12 | -1.81 | 
COc1ccccc1/C=C1\SC(=O)N(CCC(=O)N(C)C2CCS(=O)(=O)C2)C1=O (stereo not given) | -17.3 | 
NNc1nnc(Cc2ccncc2)c2ccccc12 | -14.2 | 
CCOc1ccc(C2CC(=O)c3c([nH]c(C(=O)OCc4ccccc4)c3C)C2)cc1 (stereo not given) |  | 13 µM (active)
O=C1CCCc2c1[nH]c1ccc(Br)cc21 | -12.7 | 
Cc1cc(C)c(S(=O)(=O)c2ccc(F)cc2C)c(=O)[nH]1 | 2.94 | 
CC(C)NC(=O)N1CCN(c2ccncc2S(=O)(=O)N2CCCCC2)CC1 | 12.7 | 
COC(=O)C1(O)CC(C(C)C)=NN1C(=O)c1ccc(Cl)cc1 (stereo not given) | -9.27 | 
CCOC(=O)COc1ccc([N+](=O)[O-])cc1 | -6.06 | 
Nc1nc(O)c(CC(=O)O)s1 | -6.12 | 
CCN(CC)S(=O)(=O)c1ccc2nc(CSc3nnnn3-c3ccc(O)cc3)[nH]c2c1 | -27.3 | 
CCc1ccc(S(=O)(=O)N/N=C\c2ccc([N+](=O)[O-])o2)cc1 |  | 16.4 µM (active)
CCCCn1c(N)c(N(CCC(C)C)C(=O)c2ccc(COc3ccccc3)o2)c(=O)[nH]c1=O | -8.96 | 
Cc1cccc(NC(c2cccc(F)c2)c2ccc3ccc(C)nc3c2O)n1 (stereo not given) |  | 5.8 µM (active)
CCOC(=O)c1c(-c2ccc(C)cc2C)csc1NC(=O)CSc1nnnn1C |  | 20.6 µM (active)
CC1CCN(C(=O)c2ccc(CSc3ccc(Cl)cc3)cc2)CC1 |  | 16.4 µM (active)

SMILES | activity change, negative = growth inhibition [%] | Potency
CC[C@]1(C(=O)OC)[C@H]2C(=O)N(C)C(=O)[C@H]2[C@H]2CN(C)C(=NCc3ccccc3)N21 | -2.94 | 
O=C(CN1C(=O)NC2(CCCCCC2)C1=O)Nc1ccc([N+](=O)[O-])cc1 |  | 18.4 µM (active)
C=CCOc1cccc(C2NC(=O)c3ccccc3O2)c1 (stereo not given) | -17.6 | 
CC(=O)c1c(C)[nH]c(=S)c(C#N)c1-c1ccc(F)cc1 | 8.94 | 
CCC(=O)N1CCc2cc(Br)cc(S(=O)(=O)CCC(=O)NCc3ccccc3OC)c21 | -6.88 | 
CCN1C[C@@H]2[C@@H]3C(=O)N(Cc4ccccc4)C(=O)[C@@H]3[C@](Cc3ccccc3)(C(=O)OC)N2C1=NC1CCCCC1 |  | 16.4 µM (active)
CCc1ccc(NC(=O)C2CCCN2S(=O)(=O)c2ccc3nc(-c4ccccc4)[nH]c3c2)cc1 (stereo not given) |  | 23.1 µM (active)
O=C(COc1nsnc1N1CCOCC1)Nc1ccccc1Cl |  | inactive
COc1ccc(/C(C)=N/N2CCOCC2)c(O)c1 | 4.06 | 
O=c1c2[nH]c3ccc(Cl)cc3c2ncn1Cc1ccccn1 | 7.63 | 
Cc1ccccc1N1CC(C(=O)Nc2ccc(S(=O)(=O)N3CCCC3)cc2)CC1=O (stereo not given) | -26 | 
COC(=O)C1=C(C)NC(=S)NC1c1ccc(OCC(=O)N2CC(C)OC(C)C2)c(OC)c1 (stereo not given) | 1.05 | 
CC(O)CN(Cc1ccc(Cl)cc1)CC(C)O (stereo not given) | -4.59 | 
COc1ccc(NC(=O)C2C3CCC(O3)C2C(=O)O)cc1OC (stereo not given) | 21.9 | 
CC(C)(C)c1ccccc1NC(=O)CN1C(=O)NC2(CCCC2)C1=O | -9.88 | 
O=C1c2ccccc2C(=O)N1c1ccccc1S(=O)C(F)(F)F (stereo not given) | 5.16 | 
COc1cc(CNCc2ccc(OC)c3ccccc23)cc(OC)c1OC |  | 11.6 µM (active)
CCn1c(-c2ccncc2)n[nH]c1=S | -1.03 | 
CCOc1ccc2[nH]c3nc(SCC(=O)NC4CCCC4)nnc3c2c1 |  | 6.51 µM (active)
CN1CCN(CC(O)COCc2ccc3c(c2)OCO3)CC1 (stereo not given) | 4.13 | 
Cc1ccc(CNC(=O)Cn2cnc3c(NCc4ccccc4)ncnc32)o1 |  | 8.2 µM (active)
Oc1ccc(-n2nnnc2SCc2c(F)cccc2Cl)cc1 | 0.835 | 
CC(=O)N1CCN(C(=O)c2cccc(S(=O)(=O)Nc3ccc(C)cc3)c2)CC1 | -4.18 | 
CCNC(=O)CC1C(=O)N(c2ccc(F)cc2)C(=O)N1Cc1cccs1 (stereo not given) | 6.76 | 
Cc1ccccc1Nc1nc(N)nc(COC(=O)CCC(=O)c2ccc(F)cc2)n1 |  | inactive
CC(C)CN(C(=O)CSc1ncnc2sccc12)C1CCS(=O)(=O)C1 (stereo not given) | 2.24 | 
NCCCNCCCCN(CCCN)/[N+]([O-])=N/O |  | 13.3 µM (active)
